These results are taken from PubChem BioAssay (Tox21).

Where “and” joins values, the source holds several entries; their conditions need not be identical. Identical values can stand only once. Results filed as inconclusive are left out. The source holds several records for some structures; these can differ, active in one and inactive in another. Calls of active or inactive are those of the source. Unless noted, the call rests on the fitted dose curve; in most records, active means well fitted curve in the direction sought with a large enough effect in the repeat runs; inconclusive means weak or mixed curves; inactive means no such curve, though single readings can be large; an effect the other way counts as inactive or inconclusive.

Assay [1] can be described thus: qHTS assay to identify small molecule antagonists of the estrogen related receptor (ERR) signaling pathway from Tox21 library - cell viability counter screen (AID 1224834). Further: on the % scale 0 is the no-effect control and ±100 the full control effect; nearly all actives have a fitted effect of over 30% in size. The gist of the method:
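CellTiter-Fluor fluorescence measured; ERR cells; 17.5 h compound incubation at 37 C; 30 min reagent step.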

For assay [2], the target named is Luciferin 4-monooxygenase (Photinus pyralis) (UniProt P08659). Kind of assay: qHTS assay to identify small molecule inhibitors of firefly luciferase (AID 1224835). Further: nearly all actives have a fitted effect of over 25% in size. Further: potency means the concentration at half of the fitted maximal effect. In outline: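 Biochemical qHTS: compounds run as interplate titrations against purified firefly enzyme, with D-luciferin and ATP each at its KM concentration. Light output recorded by CCD imaging.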
Sequence of Luciferin 4-monooxygenase (Photinus pyralis) (P08659 whole entry, looked up): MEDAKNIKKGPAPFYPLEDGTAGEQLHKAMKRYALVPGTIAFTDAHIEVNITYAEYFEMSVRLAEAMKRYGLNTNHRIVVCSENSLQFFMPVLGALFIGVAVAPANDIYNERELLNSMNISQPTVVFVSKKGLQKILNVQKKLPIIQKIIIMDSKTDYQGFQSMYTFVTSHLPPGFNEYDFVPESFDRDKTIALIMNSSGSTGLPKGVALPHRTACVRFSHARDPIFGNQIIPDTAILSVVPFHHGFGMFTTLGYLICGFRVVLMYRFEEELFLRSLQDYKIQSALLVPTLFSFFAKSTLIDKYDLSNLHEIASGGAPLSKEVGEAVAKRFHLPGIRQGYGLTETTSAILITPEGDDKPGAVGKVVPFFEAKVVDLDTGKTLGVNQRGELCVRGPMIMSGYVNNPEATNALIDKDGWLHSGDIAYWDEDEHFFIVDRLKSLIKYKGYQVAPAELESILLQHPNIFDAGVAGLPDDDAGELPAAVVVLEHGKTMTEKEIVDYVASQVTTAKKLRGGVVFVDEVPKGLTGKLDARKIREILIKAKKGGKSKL
The nature of assay [3]: qHTS assay to identify small molecule agonists of the constitutive androstane receptor (CAR) signaling pathway - cell viability counter screen (AID 1224836). Further: on the % scale 0 is the no-effect control and ±100 the full control effect; nearly all actives have a fitted effect of over 45% in size. The gist of the method: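 HepG2-CYP2B6-hCAR, 2500 cells/well, 4 h pre-incubation; cpd 15 conc + PK11195 0.75 uM final; 23 h, 37 C/5% CO2; CellTiter-Fluor, fluorescence.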
The nature of assay [4]: qHTS assay to identify small molecule antagonists of the constitutive androstane receptor (CAR) signaling pathway - cell viability counter screen (AID 1224837). Further: on the % scale 0 is the no-effect control and ±100 the full control effect; nearly all actives have a fitted effect of over 45% in size. In outline: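 Using CellTiter-Fluor, viability is scored in HepG2 cells stably carrying hCAR and a 2.2kb CYP2B6 reporter after 23 hr compound exposure across 15 concentrations, with CITCO present at 50 nM.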
The target of assay [5] is Nuclear receptor subfamily 1 group I member 3 (Homo sapiens) (UniProt Q14994). The assay can be described thus: qHTS assay to identify small molecule antagonists of the constitutive androstane receptor (CAR) signaling pathway (AID 1224838).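 Further: HepG2 cells stably expressing hCAR with CYP2B6 luciferase reporter stimulated by CITCO; on the % scale 0 is the no-effect control and ±100 the full control effect; nearly all actives have a fitted effect of over 40% in size.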 In outline: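 Reporter luminescence was quantified after 24 h exposure of hCAR/CYP2B6-2.2kb double-stable HepG2 cells to compounds at 15 concentrations in the presence of 50 nM CITCO final.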
Sequence of Nuclear receptor subfamily 1 group I member 3 (Homo sapiens) (Q14994 whole entry, looked up): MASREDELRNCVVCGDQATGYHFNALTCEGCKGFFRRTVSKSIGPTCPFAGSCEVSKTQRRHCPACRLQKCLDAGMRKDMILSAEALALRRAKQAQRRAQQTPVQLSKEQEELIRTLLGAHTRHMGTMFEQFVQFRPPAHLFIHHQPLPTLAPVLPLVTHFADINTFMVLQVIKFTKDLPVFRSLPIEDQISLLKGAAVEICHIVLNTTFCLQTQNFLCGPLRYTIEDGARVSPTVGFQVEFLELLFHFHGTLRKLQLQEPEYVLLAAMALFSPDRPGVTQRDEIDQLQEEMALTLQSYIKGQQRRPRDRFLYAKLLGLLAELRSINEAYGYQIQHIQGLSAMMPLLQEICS

Assay [6] shares this target. Kind of assay: qHTS assay to identify small molecule agonists of the constitutive androstane receptor (CAR) signaling pathway (AID 1224839). Further: nearly all actives have a fitted effect of over 15% in size. Further: potency means the concentration at half of the fitted maximal effect. On activation: on the % scale 0 is the no-effect control and ±100 the full control effect. In outline:
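HepG2-CYP2B6-hCAR cells, 2500/well, 4 h pre-incubation; compounds 15 conc.; PK11195 0.75 uM final; 24 h, 37 C/5% CO2; ONE-Glo luciferase read.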

Assay [7] is described as follows: qHTS assay to identify small molecule antagonists of the estrogen related receptor signaling pathway with the pleiotropic PPARgamma coactivator (PGC) from Tox21 10K library - cell viability counter screen (AID 1224840; active means well fitted cell-killing curve with a large enough effect in the repeat runs, not every such curve was filed as active; further: on the % scale 0 is the no-effect control and ±100 the full control effect; nearly all actives have a fitted effect of over 40% in size). In outline: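 Here the PGC/ERR cells serve as a cytotoxicity control: they are exposed to compounds for 17.5 hours at 37 C, and live-cell signal is quantified using CellTiter-Fluor fluorescence.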

Assay [8] addresses Thyrotropin receptor (Homo sapiens) (UniProt P16473). The assay can be described thus: qHTS assay to identify small molecule agonists of the thyroid stimulating hormone receptor (TSHR) signaling pathway (AID 1224843; calls by dose curve; further: nearly all actives have a fitted effect of over 45% in size; further: potency means the concentration at half of the fitted maximal effect; on activation: on the % scale 0 is the no-effect control and ±100 the full control effect). In outline:
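TSHR-HEK293 cells in agonist mode, 30 min room-temperature step, then cAMP measured by competitive HTRF (cAMP-d2 with anti-cAMP cryptate) after 1 h at room temperature. Tested at 15 concentrations in triplicate.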

Assay [9] is described as follows: qHTS assay to identify small molecule agonists of the hypoxia (HIF-1) signaling pathway - cell viability counter screen (AID 1224844; calls by dose curve; further: nearly all actives have a fitted effect of over 50% in size; further: potency means the concentration at half of the fitted maximal effect). In outline:
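Multiplexed with the HRE beta-lactamase assay, this viability read used CellTiter-Glo luminescence (30 min, RT) on HRE-bla ME-180 cells treated 17 hrs with compounds in 0.5% dialyzed FBS medium.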

The nature of assay [10]: qHTS assay to identify small molecule agonists of H2AX (AID 1224845; active means well fitted activation curve with a large enough effect in the signal ratio in the repeat runs, not every such curve was filed as active; the % refers to the signal ratio; further: on the % scale 0 is the no-effect control and ±100 the full control effect). In outline: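 Wild-type CHO-K1 cells, plated overnight, exposed 3hr at 37C to 15 concentrations (0.76% DMSO final). Lysed, then HTRF anti-pH2AX (S139) cryptate and anti-H2AX-d2 antibodies, 24 hr room temperature; 665/620 nm emission read.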
A short description of assay [11]: qHTS assay to identify small molecule agonists of the hypoxia (HIF-1) signaling pathway (AID 1224846; active means well fitted activation curve with a large enough effect in the signal ratio in the repeat runs, not every such curve was filed as active; the % refers to the signal ratio; further: on the % scale 0 is the no-effect control and ±100 the full control effect). The gist of the method:
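Hypoxia-pathway activation was scored as increased beta-lactamase from an HRE-controlled reporter in ME-180 cells; plated at 2,000 cells per well with 0.5% dialyzed FBS, they were exposed 17 hrs to compounds and then given CCF4-AM.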

A short description of assay [12]: qHTS assay to identify small molecule agonists of H2AX - cell viability counter screen (AID 1224847; calls by dose curve; further: top concentration of the series differs between compounds; on the % scale 0 is the no-effect control and ±100 the full control effect; nearly all actives have a fitted effect of over 30% in size). In outline: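 Cells plated first: CHO-K1, 1000 per well in 10% FBS medium, incubated overnight at 37C. Then 15-point compound titration added (final DMSO 0.76%) for 3 hr. Finally CellTiter-Glo added and luminescence read.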
Assay [13] in a line: qHTS RealTime-Glo MT Cell Viability Assay in HepG2 cells - 24 hour (AID 1224867). Further: on the % scale 0 is the no-effect control and ±100 the full control effect; nearly all actives have a fitted effect of over 50% in size. The gist of the method: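 Real-time, nonlytic viability: 600 HepG2 cells/well mixed with NanoLuc enzyme plus prosubstrate; 5 h settle, compound (DMSO) added by pintool; luminescence monitored over 40 h at 37 C.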
Assay [14] in a line: A CellTox Green Cytotoxicity Assay to monitor cytotoxicity in HEK293 cells - 0 hour (AID 1224869). Further: on the % scale 0 is the no-effect control and ±100 the full control effect; nearly all actives have a fitted effect of over 50% in size. In outline:
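Seeding of HEK293 cells together with cytotoxicity dye preceded a 5 h incubation at 37 C/5% CO2. Test compounds in DMSO were then added and fluorescence monitored across 40 h.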

The nature of assay [15]: qHTS assay to identify small molecule agonists of the estrogen related receptor signaling pathway with the pleiotropic PPARgamma coactivator (PGC) (AID 1224823). Further: potency means the concentration at half of the fitted maximal effect. In outline:
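Steps: plate PGC/ERR cells at 2,000 cells/well; incubate 6 h, 37 C/5% CO2; pin-transfer compounds (DMSO); incubate 18 h, 37 C; add One-Glo; 30 min RT; read luminescence.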

Assay [16] is described as follows: qHTS assay to identify small molecule antagonists of the estrogen related receptor signaling pathway with the pleiotropic PPARgamma coactivator (PGC) from Tox21 10K library (AID 1224841; call rule not given here; further: on the % scale 0 is the no-effect control and ±100 the full control effect; actives are mostly falling curves and most rising ones were filed inactive; nearly all actives have a fitted effect of over 50% in size). The gist of the method:
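Each well held 2,000 PGC/ERR cells, pre-incubated six hours (37 C, 5% CO2). Test substances in DMSO were added by pin tool and left for 18 h at 37 C before luciferase detection by One-Glo.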

Assay [17] in a line: qHTS assay to identify small molecule agonists of the estrogen related receptor signaling pathway with the pleiotropic PPARgamma coactivator (PGC) from Tox21 10K library (AID 1224842). Further: nearly all actives have a fitted effect of over 15% in size. Further: potency means the concentration at half of the fitted maximal effect. The gist of the method:
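PGC/ERR reporter cell line, 2,000 cells per well, incubated 6 h at 37 C before 23 nL compound in DMSO was added. After 18 h at 37 C, One-Glo luminescence read following 30 min at room temperature.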

The nature of assay [18]: qHTS assay to identify small molecule antagonists of the estrogen related receptor (ERR) signaling pathway from Tox21 library (AID 1224848). The gist of the method:
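ERR reporter cell line (from NTP) seeded 2,000 cells/well, rested 6 h at 37 C/5% CO2, then pin-dosed with compounds in DMSO. After 18 h at 37 C, ONE-Glo added; luminescence read after 30 min at room temperature.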

Assay [19] is described as follows: qHTS assay to identify small molecule agonists of the estrogen related receptor (ERR) signaling pathway from Tox21 library (AID 1224849; calls by dose curve; further: on the % scale 0 is the no-effect control and ±100 the full control effect; nearly all actives have a fitted effect of over 15% in size). As to conditions: ERR reporter cell line, ONE-Glo luciferase, 18 h; at 92.4 µM (top of the series). In outline: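 Six hours post-seeding at 37 C/5% CO2, ERR cells receive DMSO-solubilised compounds; after 18 h at 37 C, ONE-Glo reagent is applied and luminescence recorded.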

The nature of assay [20]: qHTS RealTime-Glo MT Cell Viability Assay in HEK293 cells - 32 hour (AID 1224868). The gist of the method: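 Cells + reagent dispensed (600 cells/well, HEK293) → 5 h at 37 C/5% CO2 → 23 nL compound in DMSO pinned → 40 h at 37 C → luminescence read at 0, 8, 16, 24, 32, 40 h.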

Sequence of Thyrotropin receptor (Homo sapiens) (P16473 whole entry, looked up): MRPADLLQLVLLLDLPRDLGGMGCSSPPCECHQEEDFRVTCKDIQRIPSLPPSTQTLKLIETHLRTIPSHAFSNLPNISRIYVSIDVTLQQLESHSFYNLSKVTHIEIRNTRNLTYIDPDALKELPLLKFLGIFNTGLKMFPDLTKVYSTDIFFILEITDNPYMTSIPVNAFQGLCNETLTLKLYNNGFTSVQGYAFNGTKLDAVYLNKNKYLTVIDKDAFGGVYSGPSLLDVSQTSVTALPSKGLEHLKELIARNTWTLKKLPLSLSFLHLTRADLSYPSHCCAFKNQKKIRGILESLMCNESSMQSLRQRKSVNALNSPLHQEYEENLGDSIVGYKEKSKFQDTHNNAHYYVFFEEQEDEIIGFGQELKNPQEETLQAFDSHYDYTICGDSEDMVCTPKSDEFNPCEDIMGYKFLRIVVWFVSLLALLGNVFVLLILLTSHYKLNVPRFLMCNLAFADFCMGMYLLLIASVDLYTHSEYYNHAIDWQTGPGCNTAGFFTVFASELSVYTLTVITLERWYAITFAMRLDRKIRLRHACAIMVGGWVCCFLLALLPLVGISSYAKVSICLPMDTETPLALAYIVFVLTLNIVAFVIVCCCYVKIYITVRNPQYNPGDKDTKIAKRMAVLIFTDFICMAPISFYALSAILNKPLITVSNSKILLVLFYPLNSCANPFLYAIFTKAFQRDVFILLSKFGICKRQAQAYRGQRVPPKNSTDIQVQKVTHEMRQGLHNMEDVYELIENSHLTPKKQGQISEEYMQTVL

`CCC(C)C=O` (stereo not drawn): the Potency result in assay [1], in [2], in assay [3], in assay [4], in [5] and in [6] was “inactive” throughout. Besides, the Potency result in assay [7], in assay [9], in [10], in [12], in assay [13] and in assay [14] was “inactive” throughout. The Potency in assay [8] is 4.32 µM (active) and inactive. Moreover, the compound was classed as inactive in assay [11].
With `O=c1c(-c2ccc(O)cc2)coc2cc(O)ccc12`, the Potency is 20.3 µM (active) in [15]; 24.9 µM (active) and 12.6 µM (active) in assay [2]; 15.2 µM (active) and 10.9 µM (active) in [6]; 24.1 µM (active) and 27.3 µM (active) in assay [17]. Moreover, the Potency result in assay [1], in assay [3], in [4], in assay [7], in assay [16] and in [8] was “inactive” in each case. Further, the Potency entry in [9], in assay [10], in assay [18], in assay [13] and in [14] was “inactive” in each case. The activity change, positive = activation in assay [19] is 150% (active) and 64.9% (active).
Turning to `CCCCC(CC)C(=O)OCCOCCOCCOC(=O)C(CC)CCCC` (stereo not drawn), the Potency entry in [1], in assay [2], in assay [3], in assay [4], in assay [5] and in assay [6] was “inactive” each time. In addition, the Potency result in [7], in [16], in [17], in assay [9], in assay [10] and in assay [12] was “inactive” throughout. For the same compound, the Potency entry in assay [18], in assay [13] and in assay [14] was “inactive” throughout. Also, the compound was called inactive in assay [11]. For the same compound, the activity change, positive = activation in assay [19] is -11.1% (inactive) and 0.258% (inactive).
In the case of `CC(C)(CO)COC(=O)C(C)(C)CO`, the Potency result in assay [1], in assay [2], in assay [3], in [4], in [5] and in [6] was “inactive” in each case. The Potency entry in assay [7], in assay [16], in assay [17], in [8], in [9] and in [10] was “inactive” each time. In addition, the Potency result in [12], in [18], in assay [13] and in [14] was “inactive” throughout. For the same compound, the outcome in [11] was inactive. For the same compound, the activity change, positive = activation in assay [19] was 2.22% (inactive) and 0.644% (inactive).
In the case of `O=C(O)c1cc(-c2ccccc2)nc2ccccc12`, the Potency result in assay [15], in assay [1], in assay [3], in assay [4], in assay [5] and in assay [7] was “inactive” throughout. Besides, the Potency entry in assay [16], in assay [8], in assay [9], in assay [10], in assay [18] and in [13] was “inactive” throughout. For the same compound, in assay [14], the Potency entry was “inactive”. In addition, the Potency in assay [2] was 12.8 µM (active) and 13.8 µM (active). Also, the activity change, positive = activation in assay [19] was 1.96% (active).
With `Nc1nc2ncc(CNc3ccc(C(=O)N[C@@H](CCC(=O)O)C(=O)O)cc3)nc2c(=O)[nH]1`, the Potency result in assay [1], in [2], in assay [3], in assay [4], in assay [5] and in assay [6] was “inactive” in each case. The Potency result in assay [7], in [8], in assay [9], in assay [10], in assay [12] and in assay [13] was “inactive” throughout. For the same compound, the Potency entry in assay [14] was “inactive”.
On to `O=Nc1ccc(O)cc1`, for which the Potency entry in assay [1], in [2], in assay [3], in assay [4], in assay [5] and in [6] was “inactive” in each case. Moreover, the Potency entry in assay [7], in assay [8], in assay [9], in assay [13] and in assay [14] was “inactive” in each case. Further, the compound was classed as inactive in assay [11].
Consider `ClC1=C(Cl)C(Cl)(Cl)C(Cl)=C1Cl`, for which the Potency result in [1], in [2], in assay [3], in assay [4], in assay [5] and in assay [6] was “inactive” in each case. Besides, the Potency result in assay [7], in assay [16], in assay [17], in assay [8], in assay [10] and in [12] was “inactive” in each case. For the same compound, the Potency entry in assay [18], in [13] and in assay [14] was “inactive” throughout. In addition, the Potency in assay [9] was 11 µM (active) and 6.17 µM (active); in [20] it was 39.1 µM (active). In addition, in assay [19], the activity change, positive = activation is 5.38% (inactive) and 4.2% (inactive).
